INHIBITION data for 58 molecules are collected here from ChEMBL document CHEMBL4513216, “Probing the Open Global Health Chemical Diversity Library for Multistage-Active Starting Points for Next-Generation Antimalarials” (ACS Infect Dis, 2020).

About 8,600 (12%) of roughly 69,000 compounds showed an effect of 50% or more. Shown is part of a subset that was picked to be rich in strong results.

The test relates to Plasmodium berghei. Briefly: Screen against P. berghei liver stage (PbLuc), transformed with Luciferase, at 10uM. The test is classed as functional, HepG2. The conditions noted are these: tested at 10 uM.
Turning to `CN1C(=O)COc2ccc(C(=O)Cn3cnc4ccccc4c3=O)cc21`, the INHIBITION turned out to be -35.1%.

For `O=C(CCN1CCCCCC1c1ccco1)N1CCOCC1` (stereo not drawn), the INHIBITION came to 19.5%. To `Cn1nnc2c(N3CC(C(=O)NCCC4=CCCCC4)C3)ncnc21` belongs -19.1%; to `CC(NC(=O)CSCC#N)c1cccc(Cl)c1` (stereo not drawn), -29.7%; to `COc1ccc(CN(C)Cc2c(C)noc2C)c(Br)c1OC`, 26.8%.

On to `CCc1cnc(CN(C)C2CCN(CC(=O)Nc3cc(C)on3)C2)o1` (stereo not drawn), for which the INHIBITION amounted to -32%.

In the case of `CCS(=O)(=O)c1ncc(CN2CCN(C)CC2)n1CCc1ccccc1`, the INHIBITION is reported as 38.7%.

Take `c1cnnc(N2CCCC(NCc3nc(C4CC4)no3)C2)c1` (stereo not drawn): the INHIBITION was 58.5%. To `O=C(CSCCN1CCOCC1)N1CCc2ccccc2C1` belongs 76%; to `Cc1ccn(CC(=O)Nc2cc(-c3ccncc3)[nH]n2)n1`, 39.6%; to `Cn1cc(CN2CCc3onc(C(=O)N4CCCC4)c3C2)cn1`, 33.5%. With `Cc1nccc(-c2cccc(NCC(=O)N3CCOC(C)C3)c2)n1` (stereo not drawn), the INHIBITION is reported as 15.5%. Take `CC1CCc2nc(O)c(C(=O)NCCc3cccs3)cc2C1` (stereo not drawn): the INHIBITION came out at -111%. As for `O=C(N[C@@H]1CN(c2ncccn2)C[C@@H]2CCCO[C@@H]21)c1ccncc1`, the INHIBITION is recorded as 35.8%. In the case of `CC(NC(=O)Cc1cccs1)c1nnc2n1CCC2` (stereo not drawn), the INHIBITION is listed as -12.2%.

In the case of `O=C1CC2(CCN(c3nncs3)C2)CN1c1ccc2c(c1)OCCO2` (stereo not drawn), the INHIBITION turned out to be -7.29%. As to `Cc1ncc(CN2CCCN(Cc3noc(C4CC4)n3)CC2)s1`, the INHIBITION is reported as -36.1%. With `CN(Cc1ncc(-c2ccccc2)o1)CC1CCCN1c1cccnn1` (stereo not drawn), the INHIBITION was determined as 37%.

For `CCOC[C@@H]1CC[C@H]2[C@H](CCN2S(=O)(=O)Cc2ccccc2)O1`, the INHIBITION came to 57.1%. The result for `Cc1cc(CN(C)Cc2ccccc2N2CCCCC2)n[nH]1` reads 20.2%. As to `Cn1cnnc1CN1CCC2(CCC(=O)N(Cc3ccccn3)C2)CC1`, the INHIBITION stood at -42.2%. In the case of `O=C(O)c1cc(-c2ccccc2)ns1`, the INHIBITION was determined as 45.9%. `O=C1COC2(CCN(Cc3ccoc3)CC2)CN1c1ccsc1`: the INHIBITION is 52.9%. For the molecule `O=S(=O)(NCCc1ccccc1F)N1CCOCC1`, the INHIBITION was found to be 53.8%. As for `CCS(=O)(=O)N1CCc2ncnc(OC)c2CC1`, the INHIBITION is given as 79.2%. `Cc1n[nH]cc1CNC(=O)[C@H]1CCCCN1C(=O)OC(C)(C)C`: the INHIBITION turned out to be 34.1%. As for `Cc1ncc2c(c1CNC(=O)C1(C)CCCCO1)CCNC2` (stereo not drawn), the INHIBITION is 36.9%.

`Cc1ccc(CN2C[C@@H]3C[C@H](C(=O)Nc4cccnc4)[C@H](C2)O3)cc1`: the INHIBITION worked out at 64.9%. On to `Cc1noc(C)c1CN(C)CC(=O)Nc1ccnn1C(C)C1CC1` (stereo not drawn), for which the INHIBITION amounted to -72.5%. Consider `CC(=O)NS(=O)(=O)c1ccc2c(c1)N(C)CCC2`, for which the INHIBITION is on record as -56.6%. The result for `CC(C)CNC(=O)NC(=O)C(C)Nc1cccc(CN2CCOC2=O)c1` (stereo not drawn) reads -34.2%. In the case of `CCN(CC)c1ncccc1CNCc1ccc(Cl)s1`, the INHIBITION was determined as 49.4%.

In the case of `Cc1cc(NCCc2nc(C)c[nH]2)nc(-c2ccccc2O)n1`, the INHIBITION was 43.6%. The result for `CC(C)OCCS(=O)(=O)N1CCN(Cc2cccn2C)CC1` reads 4.1%. On to `O=C(NCC(O)Cc1ccccc1)c1ccc2[nH]c(=O)[nH]c2c1` (stereo not drawn), for which the INHIBITION is recorded as 43.9%. `CNC(=O)N1CC[C@@H]2CN(Cc3cccc(OC)c3)S(=O)(=O)[C@@H]2CC1`: the INHIBITION is listed as 63.8%.

Consider `O=C(c1cnccn1)N1C[C@@H](c2ccccc2)[C@@]2(CCNC2=O)C1`, for which the INHIBITION stood at 74.8%.

As to `CC(C)c1nc(C(=O)N2CCOCC2CC(=O)c2ccco2)c[nH]1` (stereo not drawn), the INHIBITION is listed as 9.48%.

As for `COC(=O)c1ccc(C(=O)NCc2nn(C)c3c2COCC3)cc1`, the INHIBITION turned out to be 6%. `Cc1cc(C)n(-c2ccc(C(=O)NCC(CO)Cc3cccs3)cc2)n1` (stereo not drawn): the INHIBITION is recorded as 23.9%.

As to `CN(Cc1ccoc1)C(=O)C1CCN(C(=O)C2CCCC2)CC1`, the INHIBITION turned out to be 61.1%. With `Cc1ccc(N2CC[C@]3(O)CCN(CCN4CCCC4=O)C[C@@H]3C2)nn1`, the INHIBITION is -2.25%. For the molecule `Cc1n[nH]cc1C(=O)N1CCCC(n2nnc3cc(F)ccc32)C1` (stereo not drawn), the INHIBITION is 21%. `Cc1cc(N2CCC3(CCCN(CCO)C3=O)C2)nc(C)c1C#N` (stereo not drawn): the INHIBITION is on record as 38%. For the molecule `O=C(c1ccco1)N1C[C@H]2CCCN(Cc3cccs3)[C@H]2C1`, the INHIBITION was found to be 37%. In the case of `Clc1ccc(CN2CCC(C3CCN(Cc4cccnc4)CC3)C2)cc1` (stereo not drawn), the INHIBITION is reported as 36.8%. With `Cc1cc(CN2CCC(C3CCN(CCc4ccccc4)C3)CC2)[nH]n1` (stereo not drawn), the INHIBITION is on record as 11.9%.

Consider `COc1c(CNCC(=O)N2CCN(C)CC2)c(C(C)C)nn1C`, for which the INHIBITION was determined as 42.1%. The result for `O=C(NCCO)c1coc(Cn2cnc3ccccc32)n1` reads 52%; that for `COCc1cc(N2CCN(Cc3ccncc3)CC2)n2nccc2n1`, 48.5%; that for `Cc1nnc2n1CCN(C(C(=O)N1CCCCC1)c1ccccc1)C2` (stereo not drawn), 11.15%.

For `O=c1cccnn1CC1CN(CC2CCCC2)Cc2nccn2C1` (stereo not drawn), the INHIBITION is -23.1%.

In the case of `Cc1nc(C(C)Nc2nc3c(s2)c(C)nn3C)n[nH]1` (stereo not drawn), the INHIBITION turned out to be 52.1%.

In the case of `CC(C)c1nn(C)c(N(C)C)c1CNCC(O)COc1ccccc1` (stereo not drawn), the INHIBITION stood at -37.2%. `CCOC(=O)c1sc(NC(=O)CN2C(=O)CCC2=O)c(C#N)c1C`: the INHIBITION was 32.2%. For `CNc1nc(C(=O)N2CCCn3nc(C(=O)N4CCCC4)cc3C2)cs1`, the INHIBITION turned out to be 26.5%. For `O=C(NCC1CC1)[C@@H]1CCO[C@@H]2CCN(CCc3ccccc3)C[C@H]21`, the INHIBITION is 47.1%. On to `CN1CCc2[nH]cnc2C12CCN(C(=O)CCc1cccs1)CC2`, for which the INHIBITION turned out to be 31.9%.
